Laboratory results published in PubChem BioAssay (NCI).
Compounds without any hit were thinned out: in the full panel of roughly 83,000, 20% have a hit.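 How to read the values: 0–100, growth inhibition (40 = 60% inhibited); 0, no net growth; -100 to 0, cell death (-40 = 40% of starting cells died; -100 = all dead).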 The source made the active and inactive calls. How the source made its calls: active means growth percent below 10; inactive means the rest.

Experiments:
Experiment in all cases: NCI-60 one-dose screen, 48 h (100 = growth as untreated, 0 = no growth, -100 = all killed)
HCT-15 colon = conditions: 10 µM unless noted
HT29 colon = conditions: 10 µM unless noted
SNB-75 CNS = conditions: 10 µM unless noted
SNB-19 CNS = conditions: 10 µM unless noted
U251 CNS = conditions: 10 µM unless noted
PC-3 prostate = conditions: 10 µM unless noted
SK-MEL-5 melanoma = conditions: 10 µM unless noted
UACC-62 melanoma = conditions: 10 µM unless noted
LOX IMVI melanoma = conditions: 10 µM unless noted
SK-MEL-28 melanoma = conditions: 10 µM unless noted
SK-MEL-2 melanoma = conditions: 10 µM unless noted
EKVX NSCLC = conditions: 10 µM unless noted
SN12C renal = conditions: 10 µM unless noted
UO-31 renal = conditions: 10 µM unless noted
TK-10 renal = conditions: 10 µM unless noted
A498 renal = conditions: 10 µM unless noted
CCRF-CEM leukemia = conditions: 10 µM unless noted
MOLT-4 leukemia = conditions: 10 µM unless noted
CAKI-1 renal = conditions: 10 µM

Measured: growth

CCn1cc(/C=C2\Oc3cc(OCC#N)ccc3C2=O)c2cc(OC)ccc21
inactive: HCT-15 colon 21.5% | SNB-75 CNS 19.1% | SNB-19 CNS 29.8% | U251 CNS 24.2% | PC-3 prostate 16.7% | SK-MEL-5 melanoma 24.6% | UACC-62 melanoma 44.6% | LOX IMVI melanoma 33.1% | SK-MEL-28 melanoma 70.5% | SK-MEL-2 melanoma 37.5% | EKVX NSCLC 47.8% | SN12C renal 42.4% | UO-31 renal 45.7% | TK-10 renal 74.2% | A498 renal 62.4% | MOLT-4 leukemia 12.9%
active: HT29 colon 5.44% | CCRF-CEM leukemia 9.65%

O=C(O)c1ccc(-c2nn(-c3ccc(C(=O)O)cc3)cc2/C=N/Nc2c(F)c(F)cc(F)c2F)cc1
inactive: HCT-15 colon 107% | HT29 colon 99.6% | SNB-75 CNS 105% | SNB-19 CNS 110% | U251 CNS 104% | PC-3 prostate 101% | SK-MEL-5 melanoma 107% | UACC-62 melanoma 106% | LOX IMVI melanoma 100% | SK-MEL-28 melanoma 104% | SK-MEL-2 melanoma 99.1% | EKVX NSCLC 103% | SN12C renal 107% | UO-31 renal 92.4% | TK-10 renal 98.1% | A498 renal 115% | CCRF-CEM leukemia 97.9% | MOLT-4 leukemia 92.8%

O[C@@H]1CCO[C@H](c2ccc3ccccc3c2)C1
inactive: HCT-15 colon 85.9% | HT29 colon 100% | SNB-75 CNS 97.2% | SNB-19 CNS 101% | U251 CNS 96.7% | PC-3 prostate 95.5% | SK-MEL-5 melanoma 102% | UACC-62 melanoma 100% | LOX IMVI melanoma 102% | SK-MEL-28 melanoma 111% | SK-MEL-2 melanoma 96% | EKVX NSCLC 102% | SN12C renal 101% | UO-31 renal 93.4% | TK-10 renal 93.9% | A498 renal 73.3% | CCRF-CEM leukemia 103% | MOLT-4 leukemia 99.1%

CC(Cl)(CCl)CS(=O)(=O)c1ccc(Cl)cc1 (centres undefined)
inactive: HCT-15 colon 105% | HT29 colon 103% | SNB-75 CNS 103% | SNB-19 CNS 101% | U251 CNS 94.4% | PC-3 prostate 97.7% | SK-MEL-5 melanoma 100% | UACC-62 melanoma 99.8% | LOX IMVI melanoma 101% | SK-MEL-28 melanoma 117% | SK-MEL-2 melanoma 99.1% | EKVX NSCLC 103% | SN12C renal 105% | UO-31 renal 92.8% | TK-10 renal 93.2% | A498 renal 77.2% | CCRF-CEM leukemia 109% | MOLT-4 leukemia 101%

Nc1c(C(=O)O)[nH]c(=O)[nH]c1=O
inactive: HCT-15 colon 104% | HT29 colon 92.7% | SNB-75 CNS 98% | SNB-19 CNS 104% | U251 CNS 91.9% | PC-3 prostate 94.4% | SK-MEL-5 melanoma 103% | UACC-62 melanoma 89% | LOX IMVI melanoma 97.6% | SK-MEL-28 melanoma 109% | SK-MEL-2 melanoma 99.5% | EKVX NSCLC 105% | SN12C renal 98.3% | UO-31 renal 94.2% | TK-10 renal 103% | A498 renal 106% | CCRF-CEM leukemia 90.3% | MOLT-4 leukemia 96.2%

CCn1cc(C(=O)O)c(=O)c2cc(F)c(N3CCN(CC(=O)Nc4ccc(C(C)=O)cc4)CC3)cc21
inactive: HCT-15 colon 104% | HT29 colon 100% | SNB-75 CNS 87.3% | SNB-19 CNS 99% | U251 CNS 99.6% | PC-3 prostate 96.4% | SK-MEL-5 melanoma 100% | UACC-62 melanoma 95.9% | LOX IMVI melanoma 96.1% | SK-MEL-28 melanoma 105% | SK-MEL-2 melanoma 92.8% | EKVX NSCLC 103% | SN12C renal 98.9% | UO-31 renal 93.6% | TK-10 renal 89.3% | A498 renal 95.5% | CCRF-CEM leukemia 98.7% | MOLT-4 leukemia 97.6%

COc1ccc(Cl)cc1NC(=O)c1cc2c([nH]1)-c1nc(NC(=O)C(C)C)sc1CC2
inactive: HCT-15 colon 95.4% | HT29 colon 87% | SNB-75 CNS 92.2% | SNB-19 CNS 110% | U251 CNS 96.5% | PC-3 prostate 87.6% | SK-MEL-5 melanoma 77.6% | UACC-62 melanoma 91.7% | LOX IMVI melanoma 95% | SK-MEL-28 melanoma 112% | SK-MEL-2 melanoma 84.6% | EKVX NSCLC 82.1% | SN12C renal 99.2% | UO-31 renal 51.9% | TK-10 renal 85.8% | A498 renal 112% | CCRF-CEM leukemia 93.4% | MOLT-4 leukemia 86%

NS(=O)(=O)c1ccc(Nc2nc(O)c(/C=C3\C=Nc4ccccc43)s2)cc1
inactive: HCT-15 colon 107% | HT29 colon 114% | SNB-75 CNS 93.7% | SNB-19 CNS 91.6% | U251 CNS 94.6% | PC-3 prostate 92.1% | SK-MEL-5 melanoma 101% | UACC-62 melanoma 82.6% | LOX IMVI melanoma 97.3% | SK-MEL-28 melanoma 110% | SK-MEL-2 melanoma 103% | EKVX NSCLC 98.2% | SN12C renal 91.1% | UO-31 renal 70.7% | TK-10 renal 112% | A498 renal 106% | CCRF-CEM leukemia 85.6% | MOLT-4 leukemia 95.4%

C[C@@H]1CC2C3C[C@H](F)C4=CC(=O)C=C[C@]4(C)[C@@]3(F)[C@@H](O)C[C@]2(C)[C@@]1(O)C(=O)CO (some centres undefined)
inactive: HCT-15 colon 101% | HT29 colon 102% | SNB-75 CNS 132% | SNB-19 CNS 91.8% | U251 CNS 105% | PC-3 prostate 86.1% | SK-MEL-5 melanoma 90.4% | UACC-62 melanoma 97.3% | LOX IMVI melanoma 92.1% | SK-MEL-28 melanoma 108% | SK-MEL-2 melanoma 94.2% | EKVX NSCLC 64.9% | SN12C renal 51.6% | UO-31 renal 71.6% | TK-10 renal 102% | CAKI-1 renal 75.8% | A498 renal 123% | CCRF-CEM leukemia 40% | MOLT-4 leukemia 76.8%

Nc1ccc(S(=O)(=O)Nc2ccnn2-c2ccccc2)cc1
inactive: HCT-15 colon 100% | HT29 colon 109% | SNB-75 CNS 106% | SNB-19 CNS 108% | U251 CNS 94.4% | PC-3 prostate 90.1% | SK-MEL-5 melanoma 105% | UACC-62 melanoma 107% | LOX IMVI melanoma 93.2% | SK-MEL-28 melanoma 119% | SK-MEL-2 melanoma 115% | EKVX NSCLC 93.8% | SN12C renal 99.7% | UO-31 renal 82.4% | TK-10 renal 117% | CAKI-1 renal 92.7% | A498 renal 107% | MOLT-4 leukemia 98.1%

CCOc1ccc(-n2c(-c3cc(OC)c(OC)c(OC)c3)nnc2-c2ccc(OC)cc2N)cc1
inactive: HCT-15 colon 64.9% | HT29 colon 52.7% | SNB-75 CNS 76.3% | SNB-19 CNS 75.5% | U251 CNS 65.6% | PC-3 prostate 63.3% | SK-MEL-5 melanoma 66% | UACC-62 melanoma 66.7% | LOX IMVI melanoma 80.3% | SK-MEL-28 melanoma 80.2% | SK-MEL-2 melanoma 65.6% | EKVX NSCLC 82.4% | SN12C renal 91.5% | UO-31 renal 57.4% | TK-10 renal 70% | A498 renal 67.3% | CCRF-CEM leukemia 42.3% | MOLT-4 leukemia 36.8%

C=C1c2c(Cl)ccc(O)c2C(O)=C2C(=O)[C@]3(O)C(O)=C(C(N)=O)C(=O)[C@@H](N(C)C)[C@@H]3[C@@H](O)[C@H]12
inactive: HCT-15 colon 13.7% | HT29 colon 10.9% | SNB-19 CNS 20.9% | SK-MEL-5 melanoma 20.4% | SK-MEL-28 melanoma 25.8% | EKVX NSCLC 36.4% | SN12C renal 10.8%
active: SNB-75 CNS 0.44% | U251 CNS 4.36% | PC-3 prostate -8.47% | UACC-62 melanoma 7.11% | LOX IMVI melanoma 0.768% | SK-MEL-2 melanoma -10.9% | UO-31 renal 4.78% | TK-10 renal 7.64% | CAKI-1 renal 3.62% | A498 renal -10% | CCRF-CEM leukemia 4.46% | MOLT-4 leukemia -11.5%

CC(NCCC(c1ccccc1)c1ccccc1)c1ccccc1 (centres undefined)
inactive: HCT-15 colon 75% | HT29 colon 13.1% | SNB-75 CNS 87.3% | SNB-19 CNS 90.7% | U251 CNS 61.1% | PC-3 prostate 48% | SK-MEL-5 melanoma 85.8% | UACC-62 melanoma 93.3% | LOX IMVI melanoma 74.6% | SK-MEL-28 melanoma 75.5% | SK-MEL-2 melanoma 79% | EKVX NSCLC 44.1% | SN12C renal 86.4% | UO-31 renal 32.6% | TK-10 renal 57.5% | CAKI-1 renal 42.3% | A498 renal 63.8% | CCRF-CEM leukemia 48% | MOLT-4 leukemia 17.8%

CC1CCc2cc(F)cc3c(=O)c(C(=O)O)cn1c23 (centres undefined)
inactive: HCT-15 colon 105% | HT29 colon 116% | SNB-75 CNS 109% | SNB-19 CNS 93.1% | U251 CNS 101% | PC-3 prostate 96.6% | SK-MEL-5 melanoma 102% | UACC-62 melanoma 92.8% | LOX IMVI melanoma 69.1% | SK-MEL-28 melanoma 120% | SK-MEL-2 melanoma 125% | EKVX NSCLC 91.4% | SN12C renal 98.2% | UO-31 renal 78.5% | TK-10 renal 103% | CAKI-1 renal 81% | A498 renal 88.1% | CCRF-CEM leukemia 109% | MOLT-4 leukemia 97.3%

Cc1cccc(Cc2cnc(NC(=O)CCc3ccc(C)o3)s2)c1
active: HCT-15 colon 7.47% | HT29 colon 0.165% | SK-MEL-5 melanoma -11.7% | A498 renal -11.7% | CCRF-CEM leukemia 5.94% | MOLT-4 leukemia 8.52%
inactive: SNB-75 CNS 23.9% | SNB-19 CNS 23.1% | U251 CNS 27.2% | PC-3 prostate 21.9% | UACC-62 melanoma 21.6% | LOX IMVI melanoma 29.9% | SK-MEL-28 melanoma 61% | SK-MEL-2 melanoma 30.6% | EKVX NSCLC 43.8% | SN12C renal 31.1% | UO-31 renal 34% | TK-10 renal 63.6%

COc1ccc(Cn2cc(COc3ccc4c5ccnc(C)c5n(CCCc5ccccc5)c4c3)nn2)cc1
inactive: HCT-15 colon 68.4% | HT29 colon 43.5% | SNB-75 CNS 51% | SNB-19 CNS 84.4% | U251 CNS 64.9% | PC-3 prostate 74.8% | SK-MEL-5 melanoma 79.1% | UACC-62 melanoma 34.8% | LOX IMVI melanoma 70.3% | SK-MEL-28 melanoma 76.2% | SK-MEL-2 melanoma 64.4% | EKVX NSCLC 101% | SN12C renal 69.1% | UO-31 renal 70.5% | TK-10 renal 103% | A498 renal 88.8% | CCRF-CEM leukemia 19.7% | MOLT-4 leukemia 38.4%

CC(=O)N1N=C(CCC(=O)c2nc3ccc([N+](=O)[O-])cc3[nH]2)OC1c1ccc(O)cc1 (centres undefined)
inactive: HCT-15 colon 97.1% | HT29 colon 76.5% | SNB-75 CNS 97.9% | SNB-19 CNS 107% | U251 CNS 109% | PC-3 prostate 101% | SK-MEL-5 melanoma 112% | UACC-62 melanoma 105% | LOX IMVI melanoma 94.8% | SK-MEL-28 melanoma 115% | SK-MEL-2 melanoma 57.4% | EKVX NSCLC 92.5% | SN12C renal 109% | UO-31 renal 80.9% | TK-10 renal 113% | A498 renal 104% | CCRF-CEM leukemia 114%
